# Results taken from the supplement of paper PMC9262897, “Low-cost anti-mycobacterial drug discovery using engineered E. coli” (Nature Communications, 2022).
# Counter-ions that a name gives are not always drawn. ± gives the standard deviation of the averaged measurements.
# System: E. coli TESEC Mtb DapB
# Experiment: growth (OD600 after 10 h); higher = more growth (less inhibition)
# Details: arabinose induction (level): High; compound 0.1 mM; raw OD600 reference: median of DMSO wells […], cell-free background 0.041
# Experimental: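 TESEC E. coli strains in which the native enzyme is deleted and replaced by arabinose-inducible Mtb Asd, DapB, CysH or TrpD, each grown in its selective medium. Strains were screened against the Prestwick library at 0.1 mM and 1% DMSO in 384-well format at low and high arabinose induction. Growth is read as OD600 after 10 h in triplicate.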
row,SMILES,growth
1,Clc1ccc(C(Cn2ccnc2)OCc2ccsc2Cl)c(Cl)c1 (stereo not given) [Tioconazole],0.0486 ± 0.00086
2,Clc1ccccc1CN1CCc2sccc2C1 [Ticlopidine hydrochloride],0.195 ± 0.0059
3,O=S(=O)(O)CCS [Mesna],0.204 ± 0.009
4,Nc1ccc(C(=O)NCC(=O)O)cc1 [Aminohippuric acid],0.208 ± 0.0093
5,CC(N)C12CC3CC(CC(C3)C1)C2 (stereo not given) [Rimantadine Hydrochloride],0.195 ± 0.021
6,Nc1nc(Cl)nc2c1ncn2[C@H]1C[C@H](O)[C@@H](CO)O1 [Cladribine],0.244 ± 0.046
7,CC(=O)Oc1ccc(C(c2ccc(OC(C)=O)cc2)c2ccccn2)cc1 [Bisacodyl],0.19 ± 0.011
8,CCC[C@H](N[C@@H](C)C(=O)N1[C@H](C(=O)O)C[C@@H]2CCCC[C@@H]21)C(=O)OCC [Perindopril],0.198 ± 0.01
9,CC(C)Cc1ccc([C@H](C)C(=O)O)cc1 [S-(+)-ibuprofen],0.196 ± 0.014
10,CN(C)CCC(c1ccccc1)c1ccccn1 (stereo not given) [Pheniramine maleate],0.201 ± 0.022
11,CCOC(=O)C(C)(C)Oc1ccc(Cl)cc1 [Clofibrate],0.19 ± 0.015
12,CN1CCC(=C2c3ccccc3Sc3ccccc32)CC1 [Pimethixene maleate],0.15 ± 0.011
13,Oc1ncnc2[nH]ncc12 [Allopurinol],0.216 ± 0.019
14,O=C1c2ccccc2S(=O)(=O)N1CCCCN1CCN(c2ncccn2)CC1 [Ipsapirone],0.205 ± 0.026
15,Nc1nc(N)nc(-c2cc(Cl)ccc2Cl)n1 [Irsogladine maleate],0.197 ± 0.019
16,CC(=O)N[C@@H](CC(C)C)C(=O)O [N-Acetyl-L-leucine],0.206 ± 0.0033
17,C[C@H](CCC(=O)O)[C@H]1CC[C@H]2[C@@H]3[C@H](O)C[C@@H]4C[C@H](O)CC[C@]4(C)[C@H]3CC[C@]12C [Chenodiol],0.168 ± 0.026
18,CN1CCCC(CC2c3ccccc3Sc3ccccc32)C1 (stereo not given) [Metixene hydrochloride],0.135 ± 0.07
19,O=C1c2c(O)ccc(O)c2C(=O)c2c(NCCNCCO)ccc(NCCNCCO)c21 [Mitoxantrone dihydrochloride],0.348 ± 0.0055
20,NCC[C@H](O)C(=O)N[C@@H]1C[C@H](N)[C@@H](O[C@H]2O[C@H](CN)[C@@H](O)[C@H](O)[C@H]2O)[C@H](O)[C@H]1O[C@H]1O[C@H](CO)[C@@H](O)[C@H](N)[C@H]1O [Amikacin hydrate],0.0548 ± 0.0017

# Same assay, conditions: arabinose induction (level): Low; compound 0.1 mM; raw OD600 reference: median of DMSO wells 0.227, cell-free background 0.041
row,SMILES,growth
1,Clc1ccc(C(Cn2ccnc2)OCc2ccsc2Cl)c(Cl)c1 (stereo not given) [Tioconazole],0.0575 ± 0.017
2,Clc1ccccc1CN1CCc2sccc2C1 [Ticlopidine hydrochloride],0.23 ± 0.029
3,O=S(=O)(O)CCS [Mesna],0.214 ± 0.046
4,Nc1ccc(C(=O)NCC(=O)O)cc1 [Aminohippuric acid],0.234 ± 0.0072
5,CC(N)C12CC3CC(CC(C3)C1)C2 (stereo not given) [Rimantadine Hydrochloride],0.232 ± 0.025
6,Nc1nc(Cl)nc2c1ncn2[C@H]1C[C@H](O)[C@@H](CO)O1 [Cladribine],0.209 ± 0.018
7,CC(=O)Oc1ccc(C(c2ccc(OC(C)=O)cc2)c2ccccn2)cc1 [Bisacodyl],0.2324 ± 0.0015
8,CCC[C@H](N[C@@H](C)C(=O)N1[C@H](C(=O)O)C[C@@H]2CCCC[C@@H]21)C(=O)OCC [Perindopril],0.239 ± 0.041
9,CC(C)Cc1ccc([C@H](C)C(=O)O)cc1 [S-(+)-ibuprofen],0.18 ± 0.016
10,CN(C)CCC(c1ccccc1)c1ccccn1 (stereo not given) [Pheniramine maleate],0.213 ± 0.019
11,CCOC(=O)C(C)(C)Oc1ccc(Cl)cc1 [Clofibrate],0.236 ± 0.041
12,CN1CCC(=C2c3ccccc3Sc3ccccc32)CC1 [Pimethixene maleate],0.223 ± 0.069
13,Oc1ncnc2[nH]ncc12 [Allopurinol],0.234 ± 0.016
14,O=C1c2ccccc2S(=O)(=O)N1CCCCN1CCN(c2ncccn2)CC1 [Ipsapirone],0.221 ± 0.021
15,Nc1nc(N)nc(-c2cc(Cl)ccc2Cl)n1 [Irsogladine maleate],0.211 ± 0.017
16,CC(=O)N[C@@H](CC(C)C)C(=O)O [N-Acetyl-L-leucine],0.205 ± 0.0021
17,C[C@H](CCC(=O)O)[C@H]1CC[C@H]2[C@@H]3[C@H](O)C[C@@H]4C[C@H](O)CC[C@]4(C)[C@H]3CC[C@]12C [Chenodiol],0.179 ± 0.0059
18,CN1CCCC(CC2c3ccccc3Sc3ccccc32)C1 (stereo not given) [Metixene hydrochloride],0.0594 ± 0.0035
19,O=C1c2c(O)ccc(O)c2C(=O)c2c(NCCNCCO)ccc(NCCNCCO)c21 [Mitoxantrone dihydrochloride],0.348 ± 0.0049
20,NCC[C@H](O)C(=O)N[C@@H]1C[C@H](N)[C@@H](O[C@H]2O[C@H](CN)[C@@H](O)[C@H](O)[C@H]2O)[C@H](O)[C@H]1O[C@H]1O[C@H](CO)[C@@H](O)[C@H](N)[C@H]1O [Amikacin hydrate],0.0518 ± 0.0032
